Unmarked numbers belong to inactive results. The source made the active and inactive calls. The call rests on the fitted dose curve; in most records, active means well fitted curve in the direction sought with a large enough effect; inactive means no such curve, though single readings can be large or run the other way.

We go through 13 compounds from PubChem BioAssay AID624059 (National Center for Advancing Translational Sciences (NCATS), 2012).

This test is described as follows: qHTS for Inhibitors of Mutant Isocitrate Dehydrogenase 1 (IDH1): U87 Cytotoxicity Assay for Probe SAR. The conditions noted are these: U87MG-IDH1 R132H viability, CellTiter-Glo luminescence, 72 h; series mostly up to 22.1 µM; activity change, negative = cytotoxicity: at the top concentration. An excerpt: Malignant glioblastomas (WHO grade IV), including primary and secondary glioblastomas, are among the most lethal with a median survival of one year, and unfortunately they are also the most prevalent type of brain tumors. By and large the standard of care of gliomas remains the use of the oral alkylating agent temozolomide and radiotherapy following surgical tumor resection. There is an urgent unmet medical need for novel therapeutics for gliomas. IDH mutations occur in up to 70% of grade II-IV secondary glioblastomas, and IDH1 R132H is the most prevalent mutation. […] Wild-type (WT) IDH1 catalyzes the conversion of isocitrate to -ketoglutarate with the concomitant reduction of NADP+ to NADPH. In contrast, IDH1 R132H catalyzes the conversion of alpha-ketoglutarate to 2-hydroxyglutarate (2-HG) with the concomitant oxidation of NADPH to NADP+ [5]. Recently, a second significant advancement for the field was the finding that IDH is an oncogene, and that its metabolic product 2-HG may contribute to the pathogenesis of IDH-mutated cancers. […] Although this link to cancer is tantalizing, the direct evidence of how 2-HG drives pathogenesis of gliomas and AML remains a subject of further research. The goal of this cell assay is to identify whether the small-molecule inhibitors of IDH1 R132H are cytotoxic in U87MG-IDH1 R132H cells. Compounds were screened as concentration-titration series that ranged from 50 microM to 14 nM. NIH Molecular Libraries Probe Production Network [MLPCN] NIH Chemical Genomics Center [NCGC] MLSCN Grant: R03 DA032129 PI Name: Dr. Lenny Dang
Cells were dispensed into 96-well black solid bottom plates at 2500 cells/well (RPMI medium with 10% FBS). The plates were incubated overnight at 37 °C and 5% CO2. The media was aspirated off and fresh media (RPMI and 10% FBS) with compounds in 7-point dose response was added. The plates were incubated for 48 hours at 37 °C and 5% CO2. From each well 100 microL was removed and used for LC-MS analysis to quantitate the amount of 2-HG product. The remaining cells/media were incubated for 24 additional hours at which point 100 uL of Cell Titer Glo (Promega) was added. The plates were shaken for 10 minutes and then incubated at room temperature for 20 minutes. The luminescence was read on the ViewLux in end-point mode (0.5 sec). Concentration-response curves were fitted to the signals arising from the resulting selective ion monitoring. The concentration-response curves were then classified based on curve quality (r2), response magnitude and degree of measured activity, and compounds were subsequently categorized based on their curve class. […] Keywords: Isocitrate dehydrogenase, IDH1, IDH1 R132H, 2-HG, 2-hydroxyglutarate, AML, glioma, MLSMR, MLPCN, NIH Roadmap, qHTS, NCGC
On the technique in general: qHTS replaces the single test concentration by a dilution series.
In the case of `Cc1ccccc1C(C(=O)NC1CCCC1)N(C(=O)Cc1cccs1)c1ccccc1F` (stereo not drawn), the “activity change, negative = cytotoxicity” value was -40% [at 50 µM].

In the case of `O=C(NC1CCCC1)C(c1ccccc1)N(C(=O)Cc1cccs1)c1cccc(F)c1` (stereo not drawn), the “activity change, negative = cytotoxicity” value is -5.77% [at 50 µM].

With `Cc1ccccc1C(C(=O)NC1CCCCC1)N(C(=O)c1ccccn1)c1cccc(F)c1` (stereo not drawn), the Potency is 11.8 µM (active).

With `COc1ccc(N(C(=O)Cn2cnc3ccccc32)C(C(=O)NC2CCCCC2)c2ccccc2)cc1` (stereo not drawn), the “activity change, negative = cytotoxicity” value was -6.32% [at 30 µM].

On to `COc1ccc(N(C(=O)C2COc3ccccc3O2)C(C(=O)NC2CCCCC2)c2ccccc2)cc1OC` (stereo not drawn), for which the “activity change, negative = cytotoxicity” value is -23.5% [at 30 µM].

Consider `Cc1ccccc1C(C(=O)NC1CCCCC1)N(C(=O)Cc1cccs1)c1cccc(F)c1` (stereo not drawn), for which the “activity change, negative = cytotoxicity” value is -21.8% [at 10.3 µM].

On to `Cc1ccccc1C(C(=O)NC1CCCC1)N(C(=O)Cc1cccs1)c1cccc(F)c1` (stereo not drawn), for which the “activity change, negative = cytotoxicity” value is 6.51%.

Regarding `Cc1ccccc1C(C(=O)NC(C)(C)C)N(C(=O)Cc1cccs1)c1cccc(F)c1` (stereo not drawn), the “activity change, negative = cytotoxicity” value was -14.4%.

Turning to `COc1cccc(C(C(=O)NC2CCCCC2)N(C(=O)c2cccs2)c2ccc3c(c2)OCO3)c1` (stereo not drawn), the “activity change, negative = cytotoxicity” value is -30.4% [at 30 µM].

As for `Cc1ccccc1C(C(=O)NC1CCCCC1)N(C(=O)CNS(=O)(=O)c1ccccc1)c1cccc(F)c1` (stereo not drawn), the Potency was 10.1 µM (active).

Regarding `COc1cccc(N(C(=O)Cc2cccs2)C(C(=O)NC2CCCC2)c2ccccc2)c1` (stereo not drawn), the “activity change, negative = cytotoxicity” value is -9% [at 50 µM].

Turning to `Cc1ccccc1C(C(=O)NC1CCCC1)N(C(=O)Cn1cnc2ccccc21)c1cccc(F)c1` (stereo not drawn), the “activity change, negative = cytotoxicity” value is 18.6%.

Consider `Cc1nc(C)c(C(=O)N(c2cccc(F)c2)C(C(=O)NC2CCCCC2)c2ccccc2)s1` (stereo not drawn), for which the “activity change, negative = cytotoxicity” value was -12.4%.
